# From PubChem BioAssay
# The sample as a whole holds a higher share of hits than the screen did.
# NS1 inh – influenza NS1 inhibition | Potency, µM (series often up to 46.1 µM), without a hit: at the top dose activity, positive = more growth | 0.4% of 270,000 active | AID 2326; calls by dose curve; also: potency is read from the fitted curve at half-maximal effect; actives are rising curves; nearly all actives have a fitted effect of over 50% in size
#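 Growth recovery, yeast-based: influenza A NS1 expressed in S. cerevisiae causes slow growth, and suppressors are detected by OD600. The parent strain without NS1 is used as positive control.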
# Shiga toxin inh – Shiga toxin inhibition; AID 2315; inhibition, % at 38.7 µM; Vero cells, Shiga toxin protein synthesis inhibition reporter; 9.2% of 290,000 active; in the data active = inhibition mostly above about 28%, no sharp cut-off; inactive = mostly below about 43%; also: 0% is about no effect
# CHX counter – counter-screen for Shiga toxin inhibitors: cycloheximide protein synthesis inhibition; cell reporter, cycloheximide protein synthesis inhibition counterscreen; max response, %; 12% of 300,000 active; AID 2314; in the data active = max response mostly above about 13%, no sharp cut-off; inactive = mostly below about 14%; also: read at 38.3 µM for the half of the compounds with a filed dose; 0% is about no effect
# AmpC inh detg – blocks E. coli AmpC beta-lactamase in detergent assay; AID 485294; Potency, µM (highest dose often 114 µM), for the others: top-dose activity change, negative = inhibition, most hits filed as inhibitors; P00811; AmpC hydrolysis of nitrocefin, absorbance 480 nm, 0.01% Triton; 0.041% of 370,000 active;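 also: potency is read from the fitted curve at half-maximal effect; 0% = no-compound wells and -100% = no-enzyme wells; nearly all actives have a fitted effect of over 25% in size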
# Target sequence (P00811 whole entry, looked up): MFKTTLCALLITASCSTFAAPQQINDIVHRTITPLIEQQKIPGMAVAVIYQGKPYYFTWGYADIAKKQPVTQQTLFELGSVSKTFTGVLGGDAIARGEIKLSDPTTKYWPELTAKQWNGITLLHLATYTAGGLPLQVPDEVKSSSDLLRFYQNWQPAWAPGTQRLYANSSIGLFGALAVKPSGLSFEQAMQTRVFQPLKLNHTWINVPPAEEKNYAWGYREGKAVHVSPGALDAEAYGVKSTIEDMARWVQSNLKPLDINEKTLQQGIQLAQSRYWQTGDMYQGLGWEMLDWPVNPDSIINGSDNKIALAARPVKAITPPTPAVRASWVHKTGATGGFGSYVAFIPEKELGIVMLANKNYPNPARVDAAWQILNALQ
#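 AmpC (5.3 nM in the dispensed reagent) in 20 mM phosphate pH 7.0 with 0.01% (detergent screen) or 0.0001% Triton X-100 was preincubated with compounds for 15 min at room temperature. Nitrocefin was then added from an 800 uM solution, and hydrolysis was followed at 480 nm.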
# AmpC inh no detg – inhibitors of E. coli AmpC beta-lactamase without detergent; P00811; AmpC nitrocefin hydrolysis, absorbance 480 nm, 0.0001% Triton; Potency, µM (series often up to 57.1 µM), inactives show top-dose activity change, negative = inhibition, most hits filed as inhibitors; 0.52% of 330,000 active; AID 485341;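 also: potency is read from the fitted curve at half-maximal effect; plate controls were no compound for no effect and no enzyme for full effect; nearly all actives have a fitted effect of over 20% in size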
#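 20 mM phosphate pH 7.0 + 0.01% (detergent screen) or 0.0001% Triton X-100; 5.3 nM AmpC reagent; cpd preinc 15 min RT; nitrocefin (800 uM stock) to start; A480 q20 s × 4 min; Activity was normalised to no-enzyme and no-compound control wells.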
# NS1 inh valid – validation of influenza NS1 protein function inhibitors; shares compounds with NS1 inh; influenza NS1 function cell assay, 15-point titration; activity change, negative = inhibition, % at 32.9 µM; 1,400 tested, under 10 active; calls by dose curve; also: 0% is about no effect
# Flu PR8 replic – influenza NS1 inhibitors: inhibition of influenza A/PR/8/34 replication. MDCK infected influenza A/PR/8/34, virus titer TCID50; hits give low values. shares compounds with NS1 inh. virus titer (log TCID50), log10 TCID50 at 5 µM. 30% of 95 active; call rule not given here
# Starred values were filed as active, the others as inactive; i = inactive; u = inconclusive; x = not tested or not shown. Unless noted, calls follow the shape of the dose curve; as a rule, active = well fitted curve in the direction sought with a large enough effect; inconclusive = small, poorly fitted or top-dose-only effect, or another doubt; inactive = no such curve, though single readings can be large; an effect the other way counts as inactive or inconclusive.
SMILES,NS1 inh,Shiga toxin inh,CHX counter,AmpC inh detg,AmpC inh no detg,NS1 inh valid,others
O=C(Cc1ccccc1)NCCN1CCCC1,2.8µM*,-11,-4,u,-7%,-1,
CN(C)c1ccc(NC(=O)Cn2cc3c(n2)CCCC3)cc1,10µM*,72*,56*,u,-8%,17,
COc1cccc(CNC(=O)CSc2nnc(C)c3c(C)n(-c4ccccc4)nc23)c1OC,x,x,x,25%,x,x,
CCOc1cc(/C=C2\C(=O)NC(=O)N(CCc3ccc(F)cc3)C2=O)ccc1O,0.35µM*,-10,-2,1%,-41%,30,
COc1ccc(-c2cccc(-c3cc(=O)oc4ccc(C(C)(C)C)cc34)c2)cc1,x,i,8,x,-29%,x,
CCS(=O)(=O)c1ncc(N(Cc2cccc(F)c2)Cc2ccco2)c(C(=O)Nc2ccccc2Cl)n1,x,x,x,8%,x,x,
O=c1[nH]c(=O)n(Cc2ccccc2)c2c1C(C(F)(F)F)(C(F)(F)F)N=C(c1ccco1)N2,0%,-14,-1,u,-35%,x,
CCOC(=O)c1ccc(NC(=O)NCc2ccc(OC)cc2)cc1,x,31,13,-12%,-7%,x,
CN(C)c1ccc(CN(Cc2ccco2)C(=O)c2ccc(F)cc2)cc1,x,x,x,15%,x,x,
CSc1nc(NCc2ccco2)c2ccccc2n1,-15%,14,-4,u,-15%,x,
CN1CCO/C1=C(\C(Cl)=C(Cl)Cl)[N+](=O)[O-],x,-6,-3,2%,-8%,x,
CCC(C)c1c(O)nc(SCC(=O)c2ccccc2)[nH]c1=O (stereo unspecified),4.5µM*,18,6,-17%,-39%,2,
CCOc1nc(-c2ccc(C)cc2)ccc1-c1noc(-c2cccnc2)n1,7%,-4,-2,-8%,-18%,x,
COC(=O)C(NC(=O)CC(C)C)(Nc1nc2c(s1)CCCC2)C(F)(F)F (stereo unspecified),x,x,x,-5%,x,x,
O=C(CN1C(=O)CCC1=O)Nc1nc(-c2ccccn2)cs1,-7%,-10,-5,u,-11%,x,
COc1cccc(/C(O)=C2/C(=O)C(=O)N(CCN(C)C)C2c2ccccn2)c1 (stereo unspecified),-3%,41,11,-11%,-5%,x,
CC(C)(C)OC(=O)N1CCC(CC2CC(c3cccc(Br)c3)=NO2)(C(=O)NCC2CCCCC2)CC1 (stereo unspecified),u,26,13*,1%,20%,-34,
COc1cc(/C=C/C(=O)c2ccc(NS(=O)(=O)c3ccc(C)cc3)cc2)cc(OC)c1O,u,-15,-6,-8%,-7%,x,
NS(=O)(=O)c1ccc(CCNCc2ccccc2OCc2ccc(Cl)cc2)cc1,5%,x,-5,-16%,-3%,x,
CCOc1ccc(-c2cn(-c3ccccc3OC)c(=S)[nH]2)cc1,u,52*,18*,5%,-32%,-34,
NNC(=O)CN1C(c2ccccc2Br)=Nc2ccc(Br)cc2C1c1ccccc1 (stereo unspecified),4.5µM*,1,-3,13%,166%,-2,Flu PR8 replic=8.3
O=C(NCc1ccc2[nH]c3c(c2c1)CCCC3)c1ccc(S(=O)(=O)N2CCCCC2)cc1,5µM*,-9,-2,u,-25%,6,
CCOc1cc2[nH]c(=O)n(CC3CCC(C(=O)NCCCOC)CC3)c(=O)c2cc1OCC (stereo unspecified),8.9µM*,6,-3,-15%,-1%,9,
CC(C(=O)Nc1nc(-c2ccc(F)cc2)cs1)N1C(=O)C2CC=CCC2C1=O (stereo unspecified),x,x,x,0%,-28%,x,
Cc1ccc(S(=O)(=O)NN=Cc2ccc(N3CCOCC3)cc2)cc1[N+](=O)[O-],x,x,x,x,-32%,x,
SMILES,NS1 inh,Shiga toxin inh,CHX counter,AmpC inh detg,AmpC inh no detg,NS1 inh valid,others
CC(=O)N1CCN=C1SCc1ccccc1F,1.3µM*,-1,-2,-7%,3.5µM*,5,
CC(C)(C)NC(=O)CN(C(=O)c1snc(C(=O)NC2CCCCC2)c1N)c1ccccc1F,3.2µM*,17,-2,-10%,24%,-24,
CCOc1cc(/C=N/NC(=O)COc2ccccc2C)ccc1OC(=O)c1cccs1,29%,-5,-1,u,-32%,x,
CCOC(=O)c1ccc(S(=O)(=O)NCC(c2ccc(N(C)C)cc2)c2c[nH]c3ccccc23)cc1 (stereo unspecified),8.9µM*,15,2,-15%,-32%,u,
CN(C)/C=C/C(=O)c1nnn(C2CCCCC2)c1NC1CCCCC1,7.9µM*,8,9,u,63%,u,
COc1ccccc1OCC(=O)NNC(=O)Nc1ccc(Cl)cc1,x,12,-2,-8%,-32%,x,
Cc1ccc(NC(=O)NNC(=O)Cn2nc(-c3ccccc3)c(-c3ccccc3)c(C#N)c2=O)cc1,u,-3,-3,-3%,-37%,-37,
COc1ccc(-n2c(O)c(/C=N/NS(=O)(=O)c3ccc(C)cc3)c3ccccc3c2=O)cc1OC,10µM*,-11,-4,-9%,15%,0,
COCCn1nnnc1C(c1ccccc1)N1CCN(Cc2ccc3c(c2)OCO3)CC1 (stereo unspecified),4.5µM*,-16,-6,u,1%,-4,
CCOc1cc(/C=N/NC(=O)COc2ccc(Cl)cc2)ccc1OS(=O)(=O)c1ccccc1,2µM*,16,6,-1%,-28%,u,Flu PR8 replic=7.7
CC1CCc2c(sc(NC(=S)NC(=O)c3ccccc3)c2C#N)C1 (stereo unspecified),7.9µM*,65*,21*,-3%,-13%,6,
CCOC(=O)c1c(C)oc2ccc(N(C(=O)Oc3ccccc3)S(=O)(=O)c3ccc(CC)cc3)cc12,x,x,x,13%,x,x,
Cn1c(SCC(=O)NNC(=S)Nc2ccccc2)nnc1-c1ccncc1,3.2µM*,8,-2,8%,-11%,0,
COC(=O)c1cc(NC(=O)Cn2ncc3c([nH]c4ccccc43)c2=O)cc(C(=O)OC)c1,x,x,x,-1%,x,x,
COc1cccc(/C=N/NC(=O)c2nc(-c3ccccc3)cc(-c3ccccc3)n2)c1,u,7,0,5%,-33%,-26,
Nc1ccccc1-c1n[nH]c(=S)s1,x,-8,-2,-3%,-23%,x,
NC(=O)[C@H](Cc1cc2ccccc2s1)NC(=O)[C@@H]1CC2(CC(c3cccc(NC(=O)[C@@H]4CCC(=O)N4)c3)=NO2)CN1C(=O)/C=C/Sc1ccccc1 (stereo partly specified),18µM*,24,-2,-1%,202%,33,
CCOc1ccccc1CNC(=O)CCCC(=O)n1nc(C)c2ccccc21,u,-4,-1,-10%,13%,u,
CC(=O)Nc1ccc(SCCN2CCN(C)CCC2=O)cc1,x,6,9,x,x,x,
CCn1nc(C)c(CNC(=O)c2cc(COc3cncc(Cl)c3)on2)c1C,10%,-12,11,-4%,15%,x,
